Experimental data from publication PMC7862700, “An all-to-all approach to the identification of sequence-specific readers for epigenetic DNA modifications on cytosine”.

Tests used:
Assay in all cases: DAPPL (digital affinity profiling via proximity ligation, sequencing); 10 mM Tris-HCl pH 7.5, 50 mM NaCl, 1 mM DTT, 4% glycerol, room temperature, 30 min; GST-TFs on glutathione beads, 16-mer random dsDNA library, 0.1% formaldehyde crosslink after washing; high values mean tight binding
FEV = target: T1, FEV (Homo sapiens, UniProt Q99581 1-238); details: protein: recombinant; tags: N-terminal GST; dsDNA, one strand shown
T1 sequence: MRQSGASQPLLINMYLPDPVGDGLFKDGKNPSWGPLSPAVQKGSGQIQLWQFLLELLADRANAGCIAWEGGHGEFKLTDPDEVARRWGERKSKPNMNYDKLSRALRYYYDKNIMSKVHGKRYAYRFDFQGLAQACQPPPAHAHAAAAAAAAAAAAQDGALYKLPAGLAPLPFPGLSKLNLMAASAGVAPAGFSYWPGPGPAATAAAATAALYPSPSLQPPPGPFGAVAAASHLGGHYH
How it was run: (§1)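 Human transcription factors were made in yeast as GST fusions, captured on glutathione beads and barcoded with DNA. With a tag-only sample included, the pool was incubated with 200 nmole of a random double-stranded 16-mer DNA library in Tris/NaCl/DTT/glycerol buffer at room temperature for 30 min, then crosslinked with 0.1% formaldehyde after washing, ligated by proximity, amplified and sequenced. For binding signal, each hexamer's read frequency for a factor is divided by its frequency for the tag-only sample.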

ETV5 = ETV5 (Homo sapiens, UniProt P41161 1-510); details: protein: recombinant; tags: N-terminal GST; dsDNA, one strand shown
How it was run: as §1

HSF1 = HSF1 (Homo sapiens, UniProt Q00613 1-529); details: protein: recombinant; tags: N-terminal GST; chain copies: 3; dsDNA, one strand shown
How it was run: as §1

SPIC = target: T2, SPIC (Homo sapiens, UniProt Q8N5J4 1-248); details: protein: recombinant; tags: N-terminal GST; dsDNA, one strand shown
T2 sequence: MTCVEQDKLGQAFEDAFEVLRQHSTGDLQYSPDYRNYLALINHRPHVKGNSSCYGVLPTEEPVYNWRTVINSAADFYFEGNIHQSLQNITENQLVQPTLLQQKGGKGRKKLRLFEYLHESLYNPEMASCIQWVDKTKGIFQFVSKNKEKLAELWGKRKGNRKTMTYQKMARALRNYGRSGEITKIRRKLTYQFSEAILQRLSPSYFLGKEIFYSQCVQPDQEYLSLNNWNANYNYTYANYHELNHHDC
How it was run: as §1

ELF4 = ELF4 (Homo sapiens, UniProt Q99607 1-663); details: protein: recombinant; tags: N-terminal GST; dsDNA, one strand shown
How it was run: as §1

ELK4 = target: T3, ELK4 (Homo sapiens, UniProt P28324-2 1-405); details: protein: recombinant; tags: N-terminal GST; dsDNA, one strand shown
T3 sequence: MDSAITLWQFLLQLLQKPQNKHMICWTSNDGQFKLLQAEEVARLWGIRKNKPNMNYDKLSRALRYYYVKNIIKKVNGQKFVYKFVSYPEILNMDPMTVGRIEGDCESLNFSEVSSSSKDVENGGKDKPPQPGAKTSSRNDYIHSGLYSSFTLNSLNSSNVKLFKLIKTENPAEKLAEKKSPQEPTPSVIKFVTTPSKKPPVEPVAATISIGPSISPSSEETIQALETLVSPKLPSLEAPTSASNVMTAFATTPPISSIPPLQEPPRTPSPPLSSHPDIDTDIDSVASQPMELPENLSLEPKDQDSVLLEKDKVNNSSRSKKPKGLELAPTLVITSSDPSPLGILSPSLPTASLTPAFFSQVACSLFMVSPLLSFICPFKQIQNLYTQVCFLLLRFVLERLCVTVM
How it was run: as §1

ETV2 = target: T4, ETV2 (Homo sapiens, UniProt O00321 1-342); details: protein: recombinant; tags: N-terminal GST; dsDNA, one strand shown
T4 sequence: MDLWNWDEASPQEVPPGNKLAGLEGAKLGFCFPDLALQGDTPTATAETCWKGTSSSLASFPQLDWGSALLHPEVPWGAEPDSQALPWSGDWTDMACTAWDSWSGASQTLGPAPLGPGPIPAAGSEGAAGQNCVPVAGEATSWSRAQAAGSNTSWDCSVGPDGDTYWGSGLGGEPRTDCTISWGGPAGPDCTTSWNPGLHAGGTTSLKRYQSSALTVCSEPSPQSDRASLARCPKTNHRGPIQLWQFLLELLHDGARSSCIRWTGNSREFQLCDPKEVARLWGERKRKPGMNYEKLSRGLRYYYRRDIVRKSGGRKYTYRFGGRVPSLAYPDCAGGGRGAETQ
How it was run: as §1

ELF3 = target: T5, ELF3 (Homo sapiens, UniProt P78545 1-371); details: protein: recombinant; tags: N-terminal GST; dsDNA, one strand shown
T5 sequence: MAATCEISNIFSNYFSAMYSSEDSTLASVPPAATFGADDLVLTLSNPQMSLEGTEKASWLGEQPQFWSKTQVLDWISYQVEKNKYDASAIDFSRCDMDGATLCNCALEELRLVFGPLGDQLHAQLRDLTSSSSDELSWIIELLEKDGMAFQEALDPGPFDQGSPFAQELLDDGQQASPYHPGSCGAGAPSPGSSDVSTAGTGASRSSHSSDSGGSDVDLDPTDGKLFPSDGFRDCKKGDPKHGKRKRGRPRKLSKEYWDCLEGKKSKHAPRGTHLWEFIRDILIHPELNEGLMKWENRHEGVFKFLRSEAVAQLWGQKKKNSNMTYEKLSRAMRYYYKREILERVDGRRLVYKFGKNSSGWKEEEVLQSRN
How it was run: as §1

CRX = CRX (Homo sapiens, UniProt O43186 1-299); details: protein: recombinant; tags: N-terminal GST; dsDNA, one strand shown
How it was run: as §1

ETV1 = ETV1 (Homo sapiens, UniProt P50549 1-477); details: protein: recombinant; tags: N-terminal GST; dsDNA, one strand shown
How it was run: as §1

ERF = target: T6, ERF (Homo sapiens, UniProt P50548 1-548); details: protein: recombinant; tags: N-terminal GST; dsDNA, one strand shown
T6 sequence: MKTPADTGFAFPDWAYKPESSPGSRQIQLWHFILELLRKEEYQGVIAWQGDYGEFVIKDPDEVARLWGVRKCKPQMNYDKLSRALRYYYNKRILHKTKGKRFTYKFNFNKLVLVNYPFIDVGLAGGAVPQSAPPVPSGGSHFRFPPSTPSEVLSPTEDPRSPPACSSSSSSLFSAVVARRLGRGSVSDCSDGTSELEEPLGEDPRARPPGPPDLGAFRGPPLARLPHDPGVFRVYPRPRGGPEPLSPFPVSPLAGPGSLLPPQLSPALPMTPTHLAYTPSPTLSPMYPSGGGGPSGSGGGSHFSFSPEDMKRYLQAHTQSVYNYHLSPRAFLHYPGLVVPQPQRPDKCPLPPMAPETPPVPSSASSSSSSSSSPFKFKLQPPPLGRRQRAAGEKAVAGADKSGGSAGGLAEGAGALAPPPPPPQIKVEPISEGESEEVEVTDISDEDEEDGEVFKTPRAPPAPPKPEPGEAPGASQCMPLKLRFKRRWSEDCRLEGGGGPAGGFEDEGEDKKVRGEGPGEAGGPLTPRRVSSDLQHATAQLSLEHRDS
How it was run: as §1

ETV3L = target: T7, ETV3L (Homo sapiens, UniProt Q6ZN32 1-361); details: protein: recombinant; tags: N-terminal GST; dsDNA, one strand shown
T7 sequence: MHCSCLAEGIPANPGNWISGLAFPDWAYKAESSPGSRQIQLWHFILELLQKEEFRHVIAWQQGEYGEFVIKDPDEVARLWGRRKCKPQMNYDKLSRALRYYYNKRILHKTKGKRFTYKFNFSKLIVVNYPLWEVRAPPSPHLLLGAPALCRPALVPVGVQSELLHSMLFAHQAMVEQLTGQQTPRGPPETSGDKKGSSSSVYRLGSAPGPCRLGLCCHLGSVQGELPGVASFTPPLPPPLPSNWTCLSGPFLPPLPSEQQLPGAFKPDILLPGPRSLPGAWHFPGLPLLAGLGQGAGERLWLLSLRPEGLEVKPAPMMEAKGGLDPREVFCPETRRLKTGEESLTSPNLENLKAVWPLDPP
How it was run: as §1

ETS2 = target: T8, ETS2 (Homo sapiens, UniProt P15036 1-469); details: protein: recombinant; tags: N-terminal GST; dsDNA, one strand shown
T8 sequence: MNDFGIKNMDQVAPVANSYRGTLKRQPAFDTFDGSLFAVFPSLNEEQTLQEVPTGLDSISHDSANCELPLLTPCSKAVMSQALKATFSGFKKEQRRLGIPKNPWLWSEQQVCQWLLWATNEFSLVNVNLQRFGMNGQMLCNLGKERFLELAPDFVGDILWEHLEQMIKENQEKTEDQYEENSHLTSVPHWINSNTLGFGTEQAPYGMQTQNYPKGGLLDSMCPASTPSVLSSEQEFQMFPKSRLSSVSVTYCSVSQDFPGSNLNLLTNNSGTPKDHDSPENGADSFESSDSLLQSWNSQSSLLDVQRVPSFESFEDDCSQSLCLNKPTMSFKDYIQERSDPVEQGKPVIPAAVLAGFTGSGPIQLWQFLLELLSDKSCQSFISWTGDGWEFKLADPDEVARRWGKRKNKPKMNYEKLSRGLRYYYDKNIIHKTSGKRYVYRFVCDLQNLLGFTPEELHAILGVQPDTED
How it was run: as §1

SPDEF = target: T9, SPDEF (Homo sapiens, UniProt O95238 1-335); details: protein: recombinant; tags: N-terminal GST; dsDNA, one strand shown
T9 sequence: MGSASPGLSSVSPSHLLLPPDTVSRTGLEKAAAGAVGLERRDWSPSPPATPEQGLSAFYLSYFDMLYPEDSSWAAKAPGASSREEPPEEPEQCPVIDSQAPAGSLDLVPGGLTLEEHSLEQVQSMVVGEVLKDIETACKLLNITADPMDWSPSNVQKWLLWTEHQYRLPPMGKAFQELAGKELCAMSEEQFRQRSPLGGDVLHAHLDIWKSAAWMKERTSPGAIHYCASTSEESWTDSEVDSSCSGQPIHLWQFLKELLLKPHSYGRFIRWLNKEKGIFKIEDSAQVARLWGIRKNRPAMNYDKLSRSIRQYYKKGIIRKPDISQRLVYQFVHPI
How it was run: as §1

ETV7 = target: T10, ETV7 (Homo sapiens, UniProt Q9Y603 1-341); details: protein: recombinant; tags: N-terminal GST; dsDNA, one strand shown
T10 sequence: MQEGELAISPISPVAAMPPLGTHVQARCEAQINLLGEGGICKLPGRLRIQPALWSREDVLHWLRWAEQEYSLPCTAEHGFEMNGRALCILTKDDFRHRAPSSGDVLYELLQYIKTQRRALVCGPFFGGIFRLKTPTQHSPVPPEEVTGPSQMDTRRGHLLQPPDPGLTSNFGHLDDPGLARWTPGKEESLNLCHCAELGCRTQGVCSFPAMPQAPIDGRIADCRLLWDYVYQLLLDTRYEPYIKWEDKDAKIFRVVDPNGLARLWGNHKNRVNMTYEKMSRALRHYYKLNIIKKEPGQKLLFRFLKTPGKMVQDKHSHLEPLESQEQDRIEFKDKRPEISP
How it was run: as §1

ELF5 = target: T11, ELF5 (Homo sapiens, UniProt Q9UKW6-2 1-255); details: protein: recombinant; tags: N-terminal GST; dsDNA, one strand shown
T11 sequence: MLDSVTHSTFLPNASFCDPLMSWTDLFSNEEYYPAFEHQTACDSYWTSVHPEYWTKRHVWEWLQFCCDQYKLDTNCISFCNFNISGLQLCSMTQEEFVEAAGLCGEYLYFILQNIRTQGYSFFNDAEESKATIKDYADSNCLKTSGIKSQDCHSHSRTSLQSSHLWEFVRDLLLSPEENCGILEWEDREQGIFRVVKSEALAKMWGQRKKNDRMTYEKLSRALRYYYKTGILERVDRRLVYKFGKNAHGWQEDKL
How it was run: as §1

ETV3 = target: T12, ETV3 (Homo sapiens, UniProt P41162-2 1-143); details: protein: recombinant; tags: N-terminal GST; dsDNA, one strand shown
T12 sequence: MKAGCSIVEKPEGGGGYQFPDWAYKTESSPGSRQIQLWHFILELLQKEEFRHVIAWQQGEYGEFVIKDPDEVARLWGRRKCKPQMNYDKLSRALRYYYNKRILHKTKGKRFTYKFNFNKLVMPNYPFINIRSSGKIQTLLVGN
How it was run: as §1

ETV6 = ETV6 (Homo sapiens, UniProt P41212 1-452); details: protein: recombinant; tags: N-terminal GST; dsDNA, one strand shown
How it was run: as §1

ETV1, sequence (P50549 whole entry): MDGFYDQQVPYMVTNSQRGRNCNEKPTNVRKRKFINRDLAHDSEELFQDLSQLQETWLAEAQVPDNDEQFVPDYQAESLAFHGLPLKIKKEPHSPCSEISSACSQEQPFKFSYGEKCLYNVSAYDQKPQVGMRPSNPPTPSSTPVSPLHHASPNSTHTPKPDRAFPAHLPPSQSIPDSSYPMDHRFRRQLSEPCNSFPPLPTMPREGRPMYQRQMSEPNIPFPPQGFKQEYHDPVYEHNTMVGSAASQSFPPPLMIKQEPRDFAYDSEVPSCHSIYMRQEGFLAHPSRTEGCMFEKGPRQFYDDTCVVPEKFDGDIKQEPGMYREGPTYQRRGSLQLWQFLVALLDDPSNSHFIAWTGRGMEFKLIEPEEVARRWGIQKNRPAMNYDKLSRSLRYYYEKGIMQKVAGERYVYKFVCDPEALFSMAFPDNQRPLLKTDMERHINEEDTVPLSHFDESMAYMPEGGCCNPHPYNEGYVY
HSF1, sequence (Q00613 whole entry): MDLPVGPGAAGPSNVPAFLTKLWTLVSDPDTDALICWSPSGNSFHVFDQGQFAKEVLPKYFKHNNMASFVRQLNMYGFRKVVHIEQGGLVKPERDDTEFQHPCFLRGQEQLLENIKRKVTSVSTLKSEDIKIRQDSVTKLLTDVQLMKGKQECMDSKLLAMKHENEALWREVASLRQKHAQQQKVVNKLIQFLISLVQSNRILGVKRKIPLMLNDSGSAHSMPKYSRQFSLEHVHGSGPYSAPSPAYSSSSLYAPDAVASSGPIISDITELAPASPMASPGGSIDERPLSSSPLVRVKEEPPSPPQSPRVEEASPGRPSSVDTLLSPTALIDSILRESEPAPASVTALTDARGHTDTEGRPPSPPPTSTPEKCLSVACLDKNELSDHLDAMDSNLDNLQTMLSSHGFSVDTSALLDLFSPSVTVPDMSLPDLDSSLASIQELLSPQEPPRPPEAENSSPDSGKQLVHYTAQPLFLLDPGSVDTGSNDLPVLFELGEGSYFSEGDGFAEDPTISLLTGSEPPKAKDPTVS
ETV5, sequence (P41161 whole entry): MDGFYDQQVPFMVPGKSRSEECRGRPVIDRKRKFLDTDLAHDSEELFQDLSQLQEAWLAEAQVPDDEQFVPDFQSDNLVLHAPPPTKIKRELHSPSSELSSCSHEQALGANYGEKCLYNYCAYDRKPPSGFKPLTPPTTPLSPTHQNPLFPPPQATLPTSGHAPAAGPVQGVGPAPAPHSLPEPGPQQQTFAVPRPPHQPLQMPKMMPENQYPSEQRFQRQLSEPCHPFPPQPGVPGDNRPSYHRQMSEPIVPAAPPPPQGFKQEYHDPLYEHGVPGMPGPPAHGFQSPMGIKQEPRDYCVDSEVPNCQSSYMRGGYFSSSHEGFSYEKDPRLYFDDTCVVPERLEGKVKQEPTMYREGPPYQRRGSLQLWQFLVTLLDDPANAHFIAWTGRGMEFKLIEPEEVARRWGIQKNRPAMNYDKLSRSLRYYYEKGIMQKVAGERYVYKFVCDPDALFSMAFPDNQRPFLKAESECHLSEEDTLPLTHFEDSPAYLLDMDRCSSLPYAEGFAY
CRX, sequence (O43186 whole entry): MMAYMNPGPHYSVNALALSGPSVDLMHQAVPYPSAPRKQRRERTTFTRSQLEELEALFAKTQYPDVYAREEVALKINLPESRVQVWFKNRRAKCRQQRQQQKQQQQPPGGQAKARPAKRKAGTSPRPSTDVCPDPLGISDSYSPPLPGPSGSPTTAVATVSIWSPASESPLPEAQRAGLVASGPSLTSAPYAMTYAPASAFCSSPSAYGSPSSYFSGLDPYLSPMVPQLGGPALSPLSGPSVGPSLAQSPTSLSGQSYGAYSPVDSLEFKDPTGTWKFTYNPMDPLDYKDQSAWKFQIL
ELF4, sequence (Q99607 whole entry): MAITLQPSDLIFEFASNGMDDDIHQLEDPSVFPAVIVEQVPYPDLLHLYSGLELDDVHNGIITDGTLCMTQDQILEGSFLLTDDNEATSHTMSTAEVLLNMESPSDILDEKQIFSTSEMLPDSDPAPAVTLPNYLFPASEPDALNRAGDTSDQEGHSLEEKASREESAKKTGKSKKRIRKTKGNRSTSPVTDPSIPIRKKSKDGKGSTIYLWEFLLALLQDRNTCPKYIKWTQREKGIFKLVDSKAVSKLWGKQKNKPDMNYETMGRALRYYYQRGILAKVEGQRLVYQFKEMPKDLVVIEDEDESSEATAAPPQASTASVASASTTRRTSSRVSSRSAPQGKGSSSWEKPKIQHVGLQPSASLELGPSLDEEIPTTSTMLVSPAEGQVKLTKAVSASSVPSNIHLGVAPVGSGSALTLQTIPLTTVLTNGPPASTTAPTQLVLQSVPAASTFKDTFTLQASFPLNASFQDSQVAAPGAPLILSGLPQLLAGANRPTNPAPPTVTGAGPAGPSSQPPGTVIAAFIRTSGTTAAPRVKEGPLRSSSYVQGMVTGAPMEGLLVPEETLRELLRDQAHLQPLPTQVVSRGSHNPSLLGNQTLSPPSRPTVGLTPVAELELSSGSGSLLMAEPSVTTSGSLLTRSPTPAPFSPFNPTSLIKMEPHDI
ETV6, sequence (P41212 whole entry): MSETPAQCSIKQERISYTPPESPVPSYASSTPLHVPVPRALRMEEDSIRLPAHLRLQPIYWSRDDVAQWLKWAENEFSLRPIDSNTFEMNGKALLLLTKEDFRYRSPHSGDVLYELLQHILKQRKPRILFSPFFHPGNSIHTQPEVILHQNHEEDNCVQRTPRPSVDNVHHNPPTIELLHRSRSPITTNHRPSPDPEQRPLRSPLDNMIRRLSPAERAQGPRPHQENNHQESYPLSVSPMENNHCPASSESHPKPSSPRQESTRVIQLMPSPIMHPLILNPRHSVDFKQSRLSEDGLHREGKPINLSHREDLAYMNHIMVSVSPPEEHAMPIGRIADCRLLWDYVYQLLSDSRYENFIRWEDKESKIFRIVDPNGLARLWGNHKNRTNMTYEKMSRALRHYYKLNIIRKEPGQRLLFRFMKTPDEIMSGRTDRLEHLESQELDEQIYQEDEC

TTCCTT
binding signal (FEV): 1.76 fold enrichment (6-mer frequency, TF over GST control) | binding signal (ETV5): 2 fold enrichment (6-mer frequency, TF over GST control) | binding signal (HSF1): 1.61 fold enrichment (6-mer frequency, TF over GST control) | binding signal (SPIC): 1.99 fold enrichment (6-mer frequency, TF over GST control) | binding signal (ELF4): 1.79 fold enrichment (6-mer frequency, TF over GST control) | binding signal (ELK4): 1.75 fold enrichment (6-mer frequency, TF over GST control) | binding signal (ETV2): 1.79 fold enrichment (6-mer frequency, TF over GST control) | binding signal (ELF3): 1.76 fold enrichment (6-mer frequency, TF over GST control) | binding signal (CRX): 1.33 fold enrichment (6-mer frequency, TF over GST control) | binding signal (ETV1): 2.04 fold enrichment (6-mer frequency, TF over GST control) | binding signal (ERF): 1.77 fold enrichment (6-mer frequency, TF over GST control) | binding signal (ETV3L): 1.91 fold enrichment (6-mer frequency, TF over GST control) | binding signal (ETS2): 1.94 fold enrichment (6-mer frequency, TF over GST control) | binding signal (SPDEF): 1.77 fold enrichment (6-mer frequency, TF over GST control) | binding signal (ETV7): 1.92 fold enrichment (6-mer frequency, TF over GST control) | binding signal (ELF5): 3.67 fold enrichment (6-mer frequency, TF over GST control) | binding signal (ETV3): 2.13 fold enrichment (6-mer frequency, TF over GST control) | binding signal (ETV6): 2.1 fold enrichment (6-mer frequency, TF over GST control)
